{
  "source": "PubChem BioAssay (EPA / NIEHS)",
  "note": "A structure can be active in one record and inactive in another. Calls of active or inactive are those of the source. The calls were made as follows: active = hit-call score of the fitted dose curve at least 0.9, where 1 is the maximum; inactive = score below 0.9.",
  "data": [
    {"read-out": "Monokine induced gamma interferon (MIG), CXCL9 (gene 4283)", "test": "BSK_BE3C_MIG: BioMAP Diversity Plus: BE3C Assay for Monokine induced gamma interferon (MIG) Biomarker Activity (AID 2283035)", "conditions": "primary human bronchial epithelial cells; actives raise or lower the signal", "protocol": "BSK_BE3C is a cell-based, multiplexed-readout assay that uses bronchial epithelial cell, a human lung primary cell, with measurements taken at 24 hours after chemical dosing in a 96-well plate.BSK_BE3C_MIG is an assay component measured in the BSK_BE3C assay. It measures MIG antibody related to regulation of gene expression using ELISA technology.Data from the assay component BSK_BE3C_MIG was analyzed into 1 assay endpoint. This assay endpoint, BSK_BE3C_MIG, was analyzed with bidirectional fitting relative to DMSO as the negative control and baseline of activity. Using a type of binding reporter, gain or loss-of-signal activity can be used to understand changes in the signaling as they relate to the gene CXCL9. Furthermore, this assay endpoint can be referred to as a primary readout, because this assay has produced multiple assay endpoints where this one serves a signaling function. To generalize the intended target to other relatable targets, this assay endpoint is annotated to the cytokine intended target family, where the subfamily is chemotactic factor.\nThe levels of cell surface (or secreted, indicated by the prefix \"s\") biomarker endpoints were measured by ELISA. Overt cytotoxicity to cells in confluent adherent cultures (all systems other than the BT system) was assessed by measuring total protein levels using sulforhodamine B (SRB) staining in parallel cultures at the time of biomarker measurements, indicated as SRB endpoints. For proliferation assays for adherent cell types, individual cell types are cultured at sub-confluence and relative cell numbers quantified by SRB staining at time points optimized for each system (48 h: 3C and CASM3C systems; 72 h: BT and HDF3CGF systems; 96 h: SAg system). SRB was performed by staining cells with 0.1% SRB after fixation with 10% TCA and reading wells at 560 nm.Viability and proliferation of PBMC (T cells) was quantified by Alamar Blue reduction for the SAg and BT systems. For PBMC viability (referred to as PBMC Cytotoxicity within the assay endpoint names), cells were plated (75,000/well in a 96-well plate) and then chemical samples added for 1 h before addition of activators, SEB and TSST-1 (20 ng/mL final concentration each). Cells were incubated for 90 h. Then, Alamar Blue (20 uL/well) (Invitrogen, Cat DAL1100) was added for 6 h, and the plates were read with a fluorescence microplate reader at 546/580 nm (excitation/emission). For PBMC proliferation, cells were plated and activated as above but incubated for only 16 h prior to addition of Alamar Blue. Plates were read after 6 h.", "values": [
      {"compound": "O=C(O)COc1ccc(Cl)cc1Cl", "outcome": "inactive"},
      {"compound": "CC1(c2ccc(Oc3ccccc3)cc2)OC(=O)N(Nc2ccccc2)C1=O", "note": "(stereo not given)", "outcome": "inactive"},
      {"compound": "CNC(=O)CSP(=S)(OC)OC", "outcome": "inactive"},
      {"compound": "O=[N+]([O-])c1c(Cl)c(Cl)c(Cl)c(Cl)c1Cl", "outcome": "inactive"},
      {"compound": "ClC1C(Cl)C(Cl)C(Cl)C(Cl)C1Cl", "note": "(stereo not given)", "outcome": "inactive"},
      {"compound": "CCC(C)Nc1c([N+](=O)[O-])cc(C(C)(C)C)cc1[N+](=O)[O-]", "note": "(stereo not given)", "outcome": "inactive"},
      {"compound": "O=S(=O)(O)C(F)(F)C(F)(F)C(F)(F)C(F)(F)C(F)(F)C(F)(F)C(F)(F)C(F)(F)F", "AC50": "43.3 µM (active) [middle of 4 runs]", "outcome": "inactive"},
      {"compound": "O=C1c2ccccc2C(=O)N1SC(Cl)(Cl)Cl", "AC50": "35.7 µM (active)"},
      {"compound": "C[C@H]1[C@H](c2ccc(Cl)cc2)SC(=O)N1C(=O)NC1CCCCC1", "outcome": "inactive"},
      {"compound": "CCOc1nc(NC)nc(NC(=O)NS(=O)(=O)c2ccccc2C(=O)OC)n1", "outcome": "inactive"},
      {"compound": "O=S1OCC2C(CO1)C1(Cl)C(Cl)=C(Cl)C2(Cl)C1(Cl)Cl", "note": "(stereo not given)", "AC50": "34.4 µM (active)"},
      {"compound": "CCOCN(C(=O)CCl)c1c(C)cccc1CC", "outcome": "inactive"},
      {"compound": "COP(=S)(OC)Oc1ccc([N+](=O)[O-])cc1", "outcome": "inactive"},
      {"compound": "[2H]C1([2H])[n+]2ccccc2-c2cccc[n+]2C1([2H])[2H]", "outcome": "inactive"},
      {"compound": "OCCOc1ccccc1", "outcome": "inactive"},
      {"compound": "COP(=S)(OC)Oc1ccc(SC)c(C)c1", "outcome": "inactive"},
      {"compound": "CCc1ccc(C(=O)NN(C(=O)c2cc(C)cc(C)c2)C(C)(C)C)cc1", "outcome": "inactive"},
      {"compound": "CCCN(CCOc1c(Cl)cc(Cl)cc1Cl)C(=O)n1ccnc1", "outcome": "inactive"},
      {"compound": "CCCN(CCC)c1c([N+](=O)[O-])cc(C(F)(F)F)cc1[N+](=O)[O-]", "outcome": "inactive"},
      {"compound": "CCOC1Oc2ccc(OS(C)(=O)=O)cc2C1(C)C", "note": "(stereo not given)", "outcome": "inactive"},
      {"compound": "N#CN", "outcome": "inactive"},
      {"compound": "CCN(CC)C(=O)SCc1ccc(Cl)cc1", "outcome": "inactive"},
      {"compound": "CCC(C)(C)C(=O)OC1=C(c2ccc(Cl)cc2Cl)C(=O)OC12CCCCC2", "AC50": "34.2 µM (active)"},
      {"compound": "O=[N+]([O-])/N=C1\\NCCN1Cc1ccc(Cl)nc1", "outcome": "inactive"},
      {"compound": "CC(C)OC(=O)Nc1cccc(Cl)c1", "outcome": "inactive"},
      {"compound": "CCS(=O)(=O)c1cccnc1S(=O)(=O)NC(=O)Nc1nc(OC)cc(OC)n1", "outcome": "inactive"},
      {"compound": "CC(C)N(C(=O)COc1nnc(C(F)(F)F)s1)c1ccc(F)cc1", "outcome": "inactive"},
      {"compound": "O=C(O)CCCOc1ccc(Cl)cc1Cl", "outcome": "inactive"},
      {"compound": "CC(C)(C)C(O)C(Oc1ccc(Cl)cc1)n1cncn1", "note": "(stereo not given)", "outcome": "inactive"},
      {"compound": "COC(=O)c1ccccc1S(=O)(=O)NC(=O)N(C)c1nc(C)nc(OC)n1", "outcome": "inactive"},
      {"compound": "O=C(NC(=O)c1c(F)cccc1F)Nc1ccc(OC(F)(F)C(F)OC(F)(F)F)c(Cl)c1", "note": "(stereo not given)", "outcome": "inactive"},
      {"compound": "CNC(=O)Oc1cccc(N=CN(C)C)c1", "outcome": "inactive"},
      {"compound": "O=C(Nc1ccccc1)Nc1cnns1", "outcome": "inactive"},
      {"compound": "Clc1ccccc1-c1nnc(-c2ccccc2Cl)nn1", "outcome": "inactive"},
      {"compound": "COC(=O)c1ccccc1CS(=O)(=O)NC(=O)Nc1nc(OC)cc(OC)n1", "outcome": "inactive"},
      {"compound": "O=C(O)C(F)(F)C(F)(F)C(F)(F)C(F)(F)C(F)(F)C(F)(F)C(F)(F)F", "outcome": "inactive"},
      {"compound": "Cc1[nH]c(=O)n(C(C)(C)C)c(=O)c1Cl", "outcome": "inactive"},
      {"compound": "CC1(C)C(C=C(Cl)Cl)C1C(=O)OC(C#N)c1ccc(F)c(Oc2ccccc2)c1", "note": "(stereo not given)", "outcome": "inactive"},
      {"compound": "CNC(=O)/C=C(\\C)OP(=O)(OC)OC", "outcome": "inactive"}
    ]}
  ]
}
